# Shown are actives, neighbours in structure and some others; about 4.7% of the full set was active somewhere.
# tim23-1 inh – growth inhibitors of tim23-1 mutant yeast | inhibition, % at 20 µM | 330,000 tested, 1.3% active | S. cerevisiae tim23-1 growth, BacTiter-Glo luminescence, 24 h;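 active = growth inhibition of the mutant yeast at or above 50%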;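 also: temperature-sensitive mutant grown at 25 °C; plate controls were DMSO-treated mutant yeast for no effect and medium wells lacking yeast for full effect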
# PfHsp90 yeast 2 – inhibits growth of yeast expressing Plasmodium falciparum Hsp90 | S. cerevisiae expressing PfHsp90, BacTiter-Glo ATP, 48 h; yeast lacking PDR1 and PDR3 efflux regulators | inhibition, % at 9.4 µM | 310,000 tested, 0.32% active | AID 504621;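 active = every replicate shows inhibition above about 80%, whatever the replicate mean, limit read from the data; inconclusive = mean inhibition reaches the set limit but some replicate falls short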;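 also: 0% = DMSO neutral controls and 100% = 20 µM radicicol positive controls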
# SKKanGAS inh – inhibitors of SKKanGAS S. pyogenes growth in kanamycin (SK-promoter or general growth effect). BacTiter-Glo, 6 h. inhibition, % at 7.5 µM. 300,000 tested, 1.3% active. AID 1662;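 active = mean replicate score, as percent of positive control median, at least 50; inconclusive = mean below 50 but one replicate at or above 50; inactive = mean and every replicate below 50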;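 also: strain carries kanamycin resistance gene driven by streptokinase promoter and grows in 40 µg/ml kanamycin; loss of luminescence reflects streptokinase promoter inhibition or plain growth inhibition; 0% = median of DMSO wells and 100% = positive control at its reference dose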
# TIM10 inh – inhibits growth of TIM10 yeast strain. S. cerevisiae TIM10 strain growth, BacTiter-Glo luminescence, 24 h. 330,000 tested, 1.4% active. inhibition, % at 10 µM;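 active = inhibition of 40% or more at the single tested concentration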;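 also: wild-type TIM10 isogenic control strain grown at permissive 25 °C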
# Calb FLC – C. albicans growth modulation with fluconazole. growth inhibition, % (test concentration not listed). 300,000 tested, 0.57% active. C. albicans CaCi-2 (fluconazole-resistant clinical isolate) + fluconazole, Alamar Blue growth, 48 h. AID 1979;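 active = growth inhibition above about 58% in most replicates, limit read from the data, passing the limit was not always enough; inconclusive = exactly half the replicates above a set limit; inactive = most replicates below a set limit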;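 also: all wells also contain fluconazole at 8 µg/ml as a sub-toxic cotreatment; 0% = median of DMSO wells and 100% = median of geldanamycin control wells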
# tim10-1 inh – inhibits growth of tim10-1 mutant yeast. inhibition, % at 20 µM. S. cerevisiae tim10-1 ts strain growth, BacTiter-Glo, 24 h. AID 463190. 330,000 tested, 2.2% active;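 active = inhibition of at least 40%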;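 also: mutant grown at 25 °C; 0% = DMSO wells with yeast and 100% = wells holding no yeast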
# tim10 confirm – TIM10 yeast growth inhibition, confirmed. inhibition, % at 10 µM. shares compounds with TIM10 inh. 4,600 tested, 63% active. S. cerevisiae tim10 strain growth, BacTiter-Glo luminescence, 24 h. AID 463215;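 active = inhibition of yeast growth at or above a set limit in either of two replicates at 10 µM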;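 also: this counterscreen used the strain with wild-type TIM10; 0% = yeast with DMSO and 100% = medium wells lacking yeast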
# An asterisk follows results filed as active; ? = inconclusive; . = no result shown.
SMILES,tim23-1 inh,PfHsp90 yeast 2,SKKanGAS inh,TIM10 inh,Calb FLC,tim10-1 inh,tim10 confirm
COc1ccccc1C1CC(=O)Oc2cc(C)cc(C)c21 (stereo not drawn),42,3,.,1,.,17,.
CC(C)n1ncc2c(C(=O)N3CCN(Cc4ccc(Br)s4)CC3)cc(C3CC3)nc21,39,13,.,17,.,21,.
Cc1cccc(/C(N)=N/OC(=O)c2cccnc2)c1,35,-47,5,37,7,38,.
O=C(N/N=C/C1C(c2ccccc2)C1(Cl)Cl)c1cccc(Cl)c1 (stereo not drawn),44,-18,8,40*,-7,37,12
COC(=O)C1=C(N)Oc2cc(N(C)C)ccc2C1c1ccccc1OC (stereo not drawn),21,-6,-18,42*,6,29,-1
O=C1C=CC2=C3c4cc(O)c(O)cc4CC3(O)COC2=C1O (stereo not drawn),.,21,.,.,.,.,.
N/C(=N\OC(=O)/C=C/c1ccccc1Cl)c1ccccn1,48,-19,-9,51*,-18,36,55*
CO/N=C/c1ccc(N2CCN(C(=O)c3ccc(F)cc3)CC2)c([N+](=O)[O-])c1,43,1,8,26,3,34,.
CC(=O)Nc1cc(C(=O)N2CCc3ccccc3C2)ccc1Sc1ccc(Cl)cc1,43,4,16,42*,-3,35,-9
Cc1ccc(C(=O)C[n+]2cc(-c3ccc(C)cc3)n3c2CCCCC3)cc1,20,13,13,46*,88*,30,15
Cc1ccc(C)c2nc3sc(C(=O)N4CCCc5ccccc54)c(N)c3cc12,41,-1,-9,46*,1,36,29
CN(C(=O)COC(=O)c1ccccc1C(=O)N1CCN(c2ccccc2)CC1)c1ccccc1,10,-14,-9,-4,-14,30,.
Cc1nc(-c2ccccc2)cc(=O)[nH]1,0,.,-1,7,4,8,.
CN(C)CC(=O)Nc1nc(-c2ccccc2)cs1,-6,-26,-3,-7,12,-13,.
CC(C)c1ccc(S(=O)(=O)N2CCN(C(=O)C3=COCCO3)CC2)cc1,10,-10,.,97*,.,5,1
CCOC(=O)C1CCN(C(=O)c2sc3ncnc(N4CCC(C)CC4)c3c2C)CC1,28,22,1,41*,17,35,16
Cn1cc(/C=C2\SC(=O)N(c3ccc(O)cc3)C2=O)c2ccccc21,33,-5,27,44*,9,29,38*
C=CCn1c(SCc2c(Cl)cccc2Cl)nnc1-c1cccnc1,27,-3,5,41*,30,39,17
O=S(=O)(NCC(c1ccc2c(c1)OCO2)N1CCOCC1)c1ccccc1 (stereo not drawn),9,-5,-6,-4,3,-1,.
Cc1ccc(C(=O)c2nocc2C(=O)c2cccs2)cc1,46,18,5,27,-5,13,.
Cc1onc(-c2ccccc2Cl)c1C(=O)N/N=C(\N)COc1ccc(Cl)cc1,13,12,-6,15,-18,24,.
CC(=O)Nc1ccc(Nc2ncnc3c2cnn3-c2ccccc2)cc1,24,.,-4,27,16,-7,.
COc1cnc(-c2ccccn2)nc1Oc1cccc(Cl)c1,44,1,-10,46*,-18,39,49*
CCCN=C(C)c1c(-c2ccccc2)[nH]n(-c2nc3ccccc3s2)c1=O,26,.,17,45*,-6,27,40*
Cc1cc(N/N=C/c2ccccc2O)c2ccccc2n1,32,-19,-1,59*,-15,29,27*
O=C1NC(=O)/C(=C/c2cc3c(cc2Br)OCO3)S1,.,-7,42,.,-4,.,.
C[C@@H]1C(c2cccc(Cl)c2)=NN(c2ccccc2)[C@H]1C(=O)N1CCOC1=O,29,-16,.,-1,.,10,.
CC(C)NC(=O)Nc1cccc2c1O[C@H](CN(C)C(=O)NC(C)C)[C@@H](C)CN([C@H](C)CO)C2=O,2,14,.,2,.,-14,.
Cc1cc(NC(=S)NC(=O)C2CC2)ccc1Br,47,.,0,41*,59,32,42*

# Source: PubChem BioAssay
